Tested on: Plasmodium falciparum
Assay: GSK_TCMDC: Inhibition of Plasmodium falciparum 3D7 in whole red blood cells, using parasite LDH activity as an index of growth. Test compounds present at 2uM
Assay type: functional

| Structure (SMILES) | Inhibition [%] |
| --- | --- |
| Cc1cc(Nc2cccc(C(F)(F)F)c2)nc(NCc2ccccc2)n1 | 100 |
| O=C(Nc1ccc(Cl)cc1)N[C@H]1CCN(Cc2ccc(OCCCN3CCCCC3)cc2)C1 | 100 |
| CC(C)C(C(=O)n1cc2c(ccc3nc(N)nc(N)c32)n1)C(C)C | 98 |
| CN1CCc2cc(O)c(NS(=O)(=O)c3ccc(-c4ccc(Cl)cc4)cc3)cc2CC1.Cl | 100 |
| Nc1ccc(-c2cnc3[nH]cc(-c4ccc(C(=O)O)cc4)c3c2)cn1.O=C(O)C(F)(F)F | 97 |
| CCN(CC)CCN(Cc1ccc(-c2ccc(C(F)(F)F)cc2)cc1)C(=O)Cn1c(CCc2ccc(F)c(F)c2)nc(=O)c2ccccc21.O=C(O)C(O)C(O)C(=O)O | 99 |
| CCCC(C)c1ccc(N2C(N)=NC(N)=NC2(C)C)cc1.Cl (stereo not drawn) | 90 |
| Cc1[nH]c(C)c(-c2ccc(-c3ccccc3)nc2)c(=O)c1Br | 96 |
| O=C(O)C(F)(F)F.O=S(=O)(NCCN1CCCC1)c1ccc(-c2ccc(CNC3Cc4ccccc4C3)cc2)cc1F | 100 |
| COc1ccc2nc(-c3cc(-c4ccc(NC(=O)C(C)C)cc4)cnc3N)[nH]c2c1 | 100 |
| CC(C)(C)NCCN(Cc1ccc(-c2ccc(C(F)(F)F)cc2)cc1)C(=O)Cn1c(CCc2cccc(F)c2F)nc(=O)c2c1CCC2.O=C(O)C(O)C(O)C(=O)O | 95 |
| COc1cc(Nc2nccc(N3CCC(NC(=O)Nc4ccc5c(c4)OCO5)C3)n2)cc(OC)c1OC (stereo not drawn) | 96 |
| C=CC[C@H](C[C@H](O)[C@H](Cc1ccccc1)NC(=O)c1nn(-c2ccccc2)nc1C)C(=O)NC1CCCCC1 | 94 |
